Data taken from PubChem BioAssay (NCI).
Where “and” joins values, the source holds several entries; their conditions need not be identical. Equal entries are not always repeated. About 83,000 compounds went through this panel and 20% of them were active in at least one assay; those are over-represented in the sample as a whole.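 Compound tested at a single concentration for 48 hours in 96-well plates; a percent growth value below 10 was scored as active.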 Calls of active or inactive are those of the source.

Test system: TK-10 renal
Assay: NCI-60 one-dose screen, 48 h (100 = growth as untreated, 0 = no growth, -100 = all killed)
Settings: 10 µM unless noted

Compound | growth
COc1cc(CC2c3cc(OC)c(OC)cc3CCN2C)c(Oc2cc3c(cc2OC)-c2c(O)c(OC)cc4c2C(C3)N(C)CC4)cc1OC (configuration not stated) | -10.6% [100 µM] (active) and -93% [100 µM] (active)
CC(C)=CCC/C(C)=C/CC/C(C)=C/CC/C(C)=C/C=C/C=C(\C)CC/C=C(\C)CC/C=C(\C)CCC=C(C)C | 106% [100 µM] (inactive) and -87% [100 µM] (active)
N#CC1=C(N)OC(c2cccc([N+](=O)[O-])c2)C1(C#N)C#N (configuration not stated) | -66.6% [100 µM] (active) and -87.5% [100 µM] (active)
O=C(CCc1ccccc1)On1c(-c2ccccc2)nc2ccccc2c1=S | 9.44% [100 µM] (active) and -36.2% [100 µM] (active)
ClC(Cl)(Cl)C1CCOC1n1nnc2ccccc21 (configuration not stated) | 73% [100 µM] (inactive) and 16.8% [100 µM] (inactive)
COc1cc2c(cc1O)Cc1c-2[n+](C)cc2cc(OC)c(OC)cc12 | 89.2% [100 µM] (inactive) and 4.86% [100 µM] (active)
CC(=O)OC(C)c1cc2c(s1)C(=O)c1ccsc1C2=O (configuration not stated) | -61.4% [100 µM] (active) and -100% [100 µM] (active)
NNC1=N/C(=C\c2ccco2)C(Cl)=N1 | 67% [100 µM] (inactive) and 2.87% [100 µM] (active)
COc1cc(Nc2ccc3c(c2)CCC3)nc(OC)n1 | 53.3% [100 µM] (inactive) and -39.4% [100 µM] (active)
O=C1NC(=S)NC1C(Cc1ccccc1)c1ccco1 (configuration not stated) | 80.1% [100 µM] (inactive) and 73% [100 µM] (inactive)
COc1c2c(c(OC)c3c1c(=O)c1ccccc1n3C)OCO2 | 54.2% [100 µM] (inactive)
Cc1ccc(NC(=S)C#N)c(C)c1 | 93.1% [100 µM] (inactive) and 43.3% [100 µM] (inactive)
CCOC(=O)CCC(NC(=O)c1ccc(OCc2nc3cc(C(F)(F)F)ccc3nc2-c2ccccc2)cc1)C(=O)OCC (configuration not stated) | 84.3% [100 µM] (inactive) and 14.7% [100 µM] (inactive)
CCC/C(Cl)=N\OC(=O)Nc1ccc(F)cc1 | -100% [100 µM] (active)
N#CC1C(=O)N(c2ccccc2)NC12OC(=O)c1ccncc12 (configuration not stated) | 88.7% [20 µM] (inactive) and 4.38% [20 µM] (active)
C[C@]12CC[C@@H]3c4cc(Br)c(O)c(Br)c4CC[C@H]3[C@@H]1CC(Br)C2=O (some centres not stated) | -93.2% [100 µM] (active) and -97.6% [100 µM] (active)
Oc1ccccc1-c1n[nH]c(-c2ccccc2O)n1 | 46.3% [100 µM] (inactive) and 4.42% [100 µM] (active)
CC(C)C1OC23CCCCC2C(C#N)(C#N)C1(C#N)C(=N)O3 (configuration not stated) | 39.7% [100 µM] (inactive)
O=C1C=C(Nc2ccc(S(=O)(=O)Nc3nccs3)cc2)c2ccccc2C1=O | 171% [100 µM] (inactive) and -86% [100 µM] (active)
CC(C)(C)c1cc(C2COC(=O)COCC(=O)OCCOCCOCCO2)cc(C(C)(C)C)c1O (configuration not stated) | -74.5% [100 µM] (active) and -100% [100 µM] (active)
N#CC12COC3(CCCCC3C1(C#N)C#N)OC2=N (configuration not stated) | 41.4% [100 µM] (inactive)
N#Cc1c(SCc2ccccc2)nc(-c2ccccc2)[nH]c1=S | 9.89% [100 µM] (active) and 3.82% [100 µM] (active)
COC(=O)c1ccc(CCc2cc(O)c(Br)cc2O)cc1 | -97.6% [100 µM] (active) and -100% [100 µM] (active)
CC(O)c1cc2c(s1)C(=O)c1c(C(C)O)csc1C2=O (configuration not stated) | -20.6% [100 µM] (active) and -88.8% [100 µM] (active)
CCC1CC(C)C(O)/C=C/C=C/CC(C)OC(=O)CC(O)C(OC)C1OC1OC(C)CC(O)(C(C)=O)C1O (configuration not stated) | 62.1% [100 µM] (inactive) and 38.8% [100 µM] (inactive)
COc1ccc2c3c(c(=O)n(C)c2c1OC)C=CC(C)(C)O3 | 8.86% [100 µM] (active) and 15% [100 µM] (inactive)
Cc1cc(-c2nc3ccccc3s2)ccc1N | 35.5% [100 µM] (inactive) and 15.8% [100 µM] (inactive)
